Bioassay records: PubChem BioAssay, Broad Institute
miR-122 inh – activators of miR-122 sensor in Huh7 cells. Huh7 psiCHECK-miR122 Renilla luciferase sensor, 48 h. activation, % at 12.5 µM. 340,000 tested, 0.14% active;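 active means mean activation of 30% or more, with every replicate also reaching 30%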;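 further: 0% = median of neutral control wells and 100% = median of positive control wells; higher luciferase signal means stronger suppression of miR-122 activity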
* hit, by the source's call. Only a selection was taken, and hits are over-represented in it overall.

SMILES	miR-122 inh
C[C@@H]1CN([C@@H](C)CO)S(=O)(=O)c2ccc(C#CCC3CCCC3)cc2O[C@@H]1CN(C)C(=O)CC1CC1	-3
C[C@@H]1CN([C@@H](C)CO)S(=O)(=O)c2ccc(C#Cc3ccc(F)cc3)cc2O[C@H]1CN(C)S(=O)(=O)c1cn(C)cn1	-3
CC(C)NC(=O)Nc1ccc2c(c1)C(=O)N(C)[C@@H]1CC[C@@H](CC(=O)NCC(F)(F)F)O[C@@H]1CO2	37*
COc1ccc(C#Cc2cnc3c(c2)C(=O)N([C@@H](C)CO)C[C@@H](C)[C@H](CN(C)CC2CCOCC2)O3)cc1	7
COCC(=O)N(C)C[C@@H]1Oc2cc(C#CC3CC3)ccc2S(=O)(=O)N([C@@H](C)CO)C[C@H]1C	-1
C[C@H]1CN([C@@H](C)CO)C(=O)c2cc(C#Cc3ccccc3F)cnc2O[C@@H]1CN(C)C(=O)Cc1ccncc1	11
O=C(C[C@@H]1C[C@H]2c3cc(NS(=O)(=O)c4ccc(F)cc4)ccc3O[C@H]2[C@H](CO)O1)NCc1ccc(-c2ccccc2)cc1	-111
COc1ccc2[nH]c(C(=O)O)c(NS(=O)(=O)c3ccc(Cl)s3)c2c1	40*
C[C@@H]1CN([C@@H](C)CO)S(=O)(=O)c2ccc(Br)cc2O[C@@H]1CN(C)CC1CCOCC1	6
CC(C)NC(=O)Nc1ccc2c(c1)C(=O)N(C)[C@@H]1CC[C@H](CC(=O)NCC(F)(F)F)O[C@H]1CO2	37*
C[C@H](CO)N1C[C@H](C)[C@H](CN(C)C(=O)Nc2ccc3c(c2)OCO3)Oc2ncc(-c3ccc(F)cc3)cc2C1=O	-24
C[C@@H]1CN([C@H](C)CO)S(=O)(=O)c2ccc(Br)cc2O[C@@H]1CN(C)Cc1ccccn1	5
Cc1ccc(C(=O)N/N=C\c2ccc[nH]2)cc1[N+](=O)[O-]	69*
COc1ccccc1CNc1nc(NCC2CC2)nc2ccsc12	43*
COc1ccc(C#Cc2ccc3c(c2)O[C@H](CN(C)C(=O)NC2CCCCC2)[C@H](C)CN([C@@H](C)CO)S3(=O)=O)cc1	6
C[C@@H]1CN([C@@H](C)CO)C(=O)c2cc(C#C[C@@H](C)O)cnc2O[C@H]1CN(C)Cc1cncnc1	7
Cc1ccc(S(=O)(=O)N(C)C[C@@H]2Oc3ccc(NC(=O)Nc4ccc(C(F)(F)F)cc4)cc3CC(=O)N([C@H](C)CO)C[C@@H]2C)cc1	-123
COc1ccc(OC)c(Nc2cc(C)nc3nc(C)nn23)c1	-107
COc1ccccc1-c1cnc2c(c1)C(=O)N([C@@H](C)CO)C[C@@H](C)[C@H](CN(C)Cc1ccccc1)O2	-1
C[C@@H]1CN([C@@H](C)CO)C(=O)c2cc(-c3ccncc3)cnc2O[C@@H]1CN(C)C(=O)Cc1ccccn1	0
CCCNC(=O)N1C[C@H]2[C@@H](c3ccccc31)[C@@H](CO)N2Cc1ccc(F)cc1	-92
CCCC(=O)Nc1ccc2c(c1)OC[C@H](C)N(C(C)=O)C[C@H](C)[C@H](OC)CN(C)C2=O	2
C[C@@H]1CN([C@H](C)CO)S(=O)(=O)c2ccc(C#CC3CC3)cc2O[C@H]1CN(C)Cc1ccccn1	-28
CC(C)CC#Cc1ccc2c(c1)O[C@H](CN(C)C(=O)c1cnccn1)[C@H](C)CN([C@H](C)CO)S2(=O)=O	39*
CCCN(C)C[C@@H]1Oc2cc(C#CC3(O)CCCC3)ccc2S(=O)(=O)N([C@H](C)CO)C[C@@H]1C	10
SMILES	miR-122 inh
CCCNC(=O)N(C)C[C@H]1Oc2ncc(/C=C/c3ccccc3)cc2C(=O)N([C@H](C)CO)C[C@H]1C	-37
O=C(NC[C@H]1N[C@H](CO)[C@H]1c1ccccc1)c1ccccc1F	-108
CCC(=O)N(C)C[C@H]1Oc2ncc(C#CCC3CCCC3)cc2C(=O)N([C@@H](C)CO)C[C@@H]1C	7
C[C@@H]1CN([C@@H](C)CO)C(=O)Cc2cc(NC(=O)Nc3ccc(C(F)(F)F)cc3)ccc2O[C@H]1CN(C)CC1CCCCC1	31*
C[C@H](CO)N1C[C@H](C)[C@H](CN(C)Cc2ccncc2)Oc2ncc(C#CC3(O)CCCC3)cc2C1=O	1
COc1cccc(NC(=O)N(C)C[C@H]2Oc3ncc(C#Cc4cccnc4)cc3C(=O)N([C@H](C)CO)C[C@@H]2C)c1	-6
O=C(C1CCCCC1)N1C[C@H]2[C@@H](c3ccccc31)[C@@H](CO)N2C(=O)c1ccccc1	-260
CN(C)S(=O)(=O)c1cccc(NC(=S)N/N=C/c2ccc(O)c(O)c2O)c1	70*
O=C(c1cccnc1)N1C[C@H]2[C@@H](c3ccccc31)[C@H](CO)N2C(=O)C1CCCC1	40*
COc1ccc(NC(=O)COC(=O)CCCc2c[nH]c3ccccc23)cc1	36*
C[C@H]1CN([C@@H](C)CO)S(=O)(=O)c2ccc(C#Cc3ccccc3)cc2O[C@H]1CN(C)C(=O)Nc1ccc2c(c1)OCO2	-3
C[C@@H]1CN([C@@H](C)CO)S(=O)(=O)c2ccc(C#C[C@@H](C)O)cc2O[C@H]1CN(C)C(=O)Cc1ccccn1	0
CCOc1ccc(S(=O)(=O)Nc2cccc(Cl)c2)cc1	-90
C[C@H]1CN([C@@H](C)CO)S(=O)(=O)c2ccc(C3=CCCCC3)cc2O[C@@H]1CN(C)S(C)(=O)=O	-10
